# SARS PLpro yeast – qHTS of Yeast-based Assay for SARS-CoV PLP | S. cerevisiae expressing SARS-CoV PLpro, growth rescue | Potency, µM (top dose mostly 32.9 µM), without a hit: top-dose activity, positive = growth rescue, usual class: activators | 330,000 tested, 0.19% active; note: potency is the fitted concentration of half-maximal effect; 0% is about no effect; nearly all actives have a fitted effect of over 55% in size
# LmPK inhibitor – qHTS Assay for Inhibitors of Leishmania Mexicana Pyruvate Kinase (LmPK); 290,000 tested, 0.37% active; purified LmPK, Kinase-Glo ATP luminescence, 1 h; Potency, µM (doses to about 57.5 µM), without a hit: top-dose activity change, negative = inhibition, most hits filed as inhibitors; AID 1721, 2009; Q27686; active = well fitted curve in the direction sought with a large enough effect; inconclusive = small, poorly fitted or top-dose-only effect, or another doubt; inactive = no such curve, though single readings can be large; an effect the other way counts as inactive or inconclusive; note: potency is the fitted concentration of half-maximal effect; % is set by controls: 0 for no effect and ±100 for the full control effect
# Target sequence (Q27686 whole entry, looked up): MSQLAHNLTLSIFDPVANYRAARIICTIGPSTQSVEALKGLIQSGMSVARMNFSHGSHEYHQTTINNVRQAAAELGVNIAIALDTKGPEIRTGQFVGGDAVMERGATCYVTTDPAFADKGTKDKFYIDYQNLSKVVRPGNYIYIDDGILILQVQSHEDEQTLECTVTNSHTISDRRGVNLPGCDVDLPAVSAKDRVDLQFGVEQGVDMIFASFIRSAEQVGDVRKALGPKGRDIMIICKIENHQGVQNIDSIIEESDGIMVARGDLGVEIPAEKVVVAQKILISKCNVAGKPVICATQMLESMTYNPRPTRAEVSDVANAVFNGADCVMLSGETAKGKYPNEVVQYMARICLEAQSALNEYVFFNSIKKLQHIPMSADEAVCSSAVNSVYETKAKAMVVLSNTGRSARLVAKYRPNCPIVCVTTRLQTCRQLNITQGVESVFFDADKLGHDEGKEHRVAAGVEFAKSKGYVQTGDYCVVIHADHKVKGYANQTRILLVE
#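 Pyruvate kinase activity monitored as ATP production (luciferase luminescence). Conditions: 0.1 nM enzyme, 0.5 mM PEP, 0.1 mM ADP, 1 h, RT; normalized against uninhibited and no-enzyme wells.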
# NS1 inh – qHTS Assay for Inhibitors of Influenza NS1 Protein Function | Potency, µM (titrated, usually from 46.1 µM), for inactives: at the highest dose activity, positive = more growth | 270,000 tested, 0.4% active; note: potency is the fitted concentration of half-maximal effect; actives are rising curves; nearly all actives have a fitted effect of over 50% in size
#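 In this qHTS, NS1 from influenza A is expressed in budding yeast, where it slows growth. Cells are switched from glucose to 2% galactose medium (pH 6.0, -URA), treated with compound, and growth recovery is read at OD600.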
# Cycloheximide cs – Cycloheximide Counterscreen for Small Molecule Inhibitors of Shiga Toxin | cell reporter, cycloheximide protein synthesis inhibition counterscreen | max response, % | 300,000 tested, 12% active; in the data active = max response mostly above about 13%, no sharp cut-off; inactive = mostly below about 14%; note: read at 38.3 µM for the half of the compounds with a filed dose; 0% is about no effect
# Tb PYK inh – qHTS of Trypanosoma Brucei Inhibitors | 410,000 tested, 0.12% active | TbPYK enzyme, Kinase-Glo Plus ATP luminescence, 45 min | AID 624173, 2012 | Potency, µM (series often up to 76.8 µM), without a hit: top-dose activity, negative = inhibition, actives largely listed as inhibitors; active = well fitted curve in the direction sought with a large enough effect; inconclusive = small, poorly fitted or top-dose-only effect, or another doubt; inactive = no such curve, though single readings can be large; an effect the other way counts as inactive or inconclusive; note: potency is the fitted concentration of half-maximal effect; % is set by controls: 0 for no effect and ±100 for the full control effect; nearly all actives have a fitted effect of over 50% in size
#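 Assay buffer: 50 mM TEA pH 7.2, 100 mM KCl, 10 mM MgCl2, 0.05% BSA, 0.01% Tween-20. Pyruvate kinase from T. brucei plus substrate met compound, then ADP (130 uM final). Luminescence was read post 45 min RT.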
# Shiga toxin inh – A qHTS for Small Molecule Inhibitors of Shiga Toxin. Vero cells, Shiga toxin protein synthesis inhibition reporter. inhibition, % at 38.7 µM. 290,000 tested, 9.2% active. AID 2315, 2010; in the data active = inhibition mostly above about 28%, no sharp cut-off; inactive = mostly below about 43%; note: 0% is about no effect
# * hit, by the source's call; ? = inconclusive; . = no result shown; [ ] = remark or other dose. Shown is part of a subset that was picked to be rich in hits. Unless noted, calls come from the whole dose curve.
SMILES,SARS PLpro yeast,LmPK inhibitor,NS1 inh,Cycloheximide cs,Tb PYK inh,Shiga toxin inh
CCCNC(=O)c1cc(C2CCCN(C(=O)C3CCCCC3)C2)on1 (centres undefined),.,.,.,.,-1%,.
O=C(COC(=O)c1ccccc1Br)NC1CCCC1,0%,-4%,-2%,39*,-6%,59*
CCCCC(=O)Nc1ccc(N2CCCC2)cc1,.,.,.,.,-4%,.
COc1ccc2cc(-c3ccccc3)ncc2c1,-7%,-18%,-39%,42*,-15%,85*
CC1CCCCN1C(=O)CSc1nc(-c2ccccc2)cc(=O)[nH]1 (centres undefined),-2%,-4%,-10%,-3,-6%,-3
Cc1cccc(C)c1Nc1nn2c(=O)c3cc4c(cc3nc2s1)OCO4,.,.,.,.,-1%,.
N#C/C(C(=O)NCc1ccco1)=C1/SC(Cc2ccc(Cl)cc2)C(=O)N1c1ccccc1 (centres undefined),5%,0%,26%,18*,-7%,-26
CN1C(C(=O)NCc2ccco2)CC2Cn3c(nc4cc(Cl)c(Cl)cc43)C21 (centres undefined),2%,3%,-2%,13*,-5%,2
CN(C)Cc1cc(C(C)(C)C)cc(CN(C)C)c1O,.,.,6%,.,.,.
O=S(=O)(c1ccc2c(c1)OCCO2)N1CCN(S(=O)(=O)c2cccc[n+]2[O-])CC1,.,.,.,5,.,7
O=C(NCCc1ccccc1)c1ccc2c(c1)OCCO2,-1%,-22%,-24%,-3,-10%,-37
CC(C)CCNC(=O)c1ccc(OC2CCN(S(=O)(=O)N(C)C)CC2)cc1,-1%,1%,-4%,40*,3%,43
O=C(Nc1ccccc1Cl)c1ccc(Cl)cc1Cl,2%,-15%,.,54*,-4%,54*
CCOc1ccc(-c2n[nH]c(C)c2-c2ccccc2OC)c(O)c1,-27%,6%,-35%,-1,4%,-10
COc1ccc(C(=O)NC(CC(=O)O)c2cc([N+](=O)[O-])ccc2Cl)cc1 (centres undefined),0%,6%[11.5 µM],.,30,-3%,-8
O=C(Nc1ccc(S(=O)(=O)Nc2nccs2)cc1)c1ccc(F)cc1,2%,2%,2%,-7,3%,-5
Cc1ccc2cc(CN(Cc3ccc(F)cc3)Cc3nnnn3C3CCCC3)c(=O)[nH]c2c1,-1%,4%,-25%,12*,2%,15
CCOc1ccc(NC(=O)c2ccc(F)c(S(=O)(=O)N(CC)Cc3ccccc3)c2)cc1,.,.,.,.,-6%,.
O=C(O)c1cccc(NS(=O)(=O)c2ccc3c(c2)C(=O)c2ccccc2C3=O)c1,0%,3%,4%,16*,1%,20
Cn1c(C(=O)O)cc2c(=O)n3ccccc3nc21,1%,?,9%,-3,-8%,-5
COCc1nnc(NC(=O)c2sc3ccccc3c2Cl)s1,-12%,-7%,-170%,44*,-8%,91*
COc1ccc(OC(C)c2nc3ccccc3[nH]2)cc1 (centres undefined),.,.,.,.,2%,.
COc1ccc(C(=O)Sc2nncc3ccccc23)cc1,-2%,4%,.,20*,-12%,37
Cc1oncc1-c1csc(-c2ccccc2)n1,-4%,0%,.,51*,-4%,64*
Cc1cc(C)c2sc(NC(=O)c3ccc(S(=O)(=O)N4CCOCC4)cc3)nc2c1,.,.,.,.,2%,.
SMILES,SARS PLpro yeast,LmPK inhibitor,NS1 inh,Cycloheximide cs,Tb PYK inh,Shiga toxin inh
CCN(CC)CCNC(=O)c1ccc(Cn2c(=O)c3cccn3c3cccnc32)cc1,.,.,.,.,14%,.
O=C(Nc1ccccc1)C1=C[C@@H](C2CC2)C[C@@H](OCCCCO)O1,-2%,5%,-4%,55*,3%,58*
CCOC(=O)C1=C(C)NC(=O)NC1c1ccc(N2CCC(c3ccccc3)=N2)cc1 (centres undefined),2%,1%,-14%,11*,1%,26*
Cc1cc(-c2cn3ccccc3n2)c(C)n1-c1ccccc1,-7%,-12%,.,48*,2%,64*
CC(C)[C@@H]1Cc2[nH]c(=O)[nH]c(=O)c2[C@H](c2ccc(F)cc2)O1,.,.,.,.,1%,.
O=C(N/N=C/c1ccc(O)c(O)c1)NC12CC3CC(CC(C3)C1)C2,-1%,-27%,1%,3,-21%,5
O=C(Nc1ccc2c(c1)OCO2)Nc1cnccn1,-3%,0%,2%,27*,-5%,58*
CC(=O)c1ccc(OCc2cc(C(=O)NCCN3CCCC(O)C3)no2)cc1 (centres undefined),-2%,5%,-1%,1,2%,-5
O=C(/C=C/Nc1ccc(OC(F)(F)F)cc1)C(F)(F)F,1%,-1%,6%,-3,-4%,-12
COc1ccc(/C(C)=N/Nc2ccc(F)cc2F)c(O)c1,0%,-1%,.,42*,-5%,74*
CCOC(=O)c1c(C)n(Cc2ccco2)c2ccc(O)cc12,.,-15%,?,3,-12%,11
Cc1cc2ccccn2c1C(=O)Nc1ccccc1,-1%,-2%,-3%,23*,-5%,68
O=C(O)c1ccc(-c2nc(-c3ccc(Cl)c(Cl)c3)cs2)cc1,1%,-10%,.,37*,-14%,141*
CC(c1ccccc1)n1c(-c2ccc(C(C)(C)C)cc2)n[nH]c1=S (centres undefined),3%,-18%,-50%,2,-19%,20
Cc1ccc(NC(=O)c2ccco2)c(NC(=O)c2ccccc2)c1,-2%,0%,-4%,-6,-4%,-6
O=[N+]([O-])c1ccc(NCc2ccc(Cl)cc2)nc1,-2%,4%,-5%,39*,2%,63*
CCN(CC)C(=O)c1cn(-c2ccccc2)nc1-c1ccc2c(c1)OCCO2,-3%,1%,-6%,-6,-1%,-1
COc1ccccc1Cc1nc2ccccc2nc1SCC(=O)NCc1ccc(C)cc1,.,.,.,.,1%,.
Cc1ccc(C(=O)OCC(=O)N2CCCCCC2)c(O)c1,8%,.,.,.,-9%,.
O=C(O)c1ccc(-c2nnc(-c3ccccc3)o2)cc1,-2%,13µM*,4%,27*,-26%,42*
COc1ccc(CN2CCn3nc(C(=O)NC(C)C)cc3C2=O)cc1,-1%,-3%,-1%,1,1%,-13
COC(=O)CCn1c(C)cc(C(=O)COc2ccccc2C(N)=O)c1C,-5%,-5%,.,11,3%,-11

# Source: PubChem
